Compound activity deposited in PubChem BioAssay by National Center for Advancing Translational Sciences (NCATS).
A selection: hits, their analogues and other compounds. The true share with any hit is near 18%.
DT40 TDP1 CPT – DT40-hTDP1 cell growth loss with CPT; chicken DT40 Tdp1-/-;hTDP1 cells + 20 nM CPT, ATP luminescence, 48 h; Potency, µM (doses to about 46.2 µM), for the others: at the top dose activity change, negative = growth inhibition, usual class: inhibitors; 420,000 compounds, 12% hits; AID 686979; also: potency is read from the fitted curve at half-maximal effect; % is scaled to controls: 0 for no effect and ±100 for the full control effect; nearly all actives have a fitted effect of over 55% in size
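Chicken DT40 Tdp1-/- cells complemented with human TDP1, 400 cells/well, exposed to compounds plus 20 nM camptothecin for at least 48 h at 37 C; viability read as ATP content by CellTiter-Glo luminescence.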
IL1B secr inh – blocks inflammasome-driven IL-1 beta release; THP-1 LPS/ATP IL-1B secretion, AlphaLISA, 16 h; stronger effect = lower value; activity change, % at 57.5 µM; 360,000 compounds, 4.7% hits; AID 743279; in the data active = activity change below about -50%; inconclusive = mostly about -30% to -49%; also: % is scaled to controls: 0 for no effect and ±100 for the full control effect
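THP-1 cells pretreated 1 hr with compounds (up to 57.5 uM final), then stimulated with LPS (250 ng/mL final) plus ATP (1.25 mM final); secreted IL-1B measured by AlphaLISA after 16 hr, decreased signal indicating inhibition.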
HepG2 tox – kills HepG2 cells in TGF-b inhibitor counter-screen. Potency, µM (highest dose often 46.1 µM), without a hit: top-dose activity change, negative = cytotoxicity, usual class: cytotoxic. 410,000 compounds, 0.76% hits. HepG2 CAGA-GFP viability, ATP luminescence, 18 h; also: potency is read from the fitted curve at half-maximal effect
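CellTiter-Glo luminescence gave cytotoxicity after 18 hours at 37 degrees C. The cells were HepG2 CAGA-GFP in 1% FBS DMEM, stimulated with 500 pg/mL TGF-beta after compound addition. %Activity was normalised to no-cell wells (complete cell-killing) and DMSO (no toxicity), and curves were fitted and classified.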
TGFb SMAD3 inh – inhibitors of TGF-b signaling; HepG2 CAGA-GFP TGF-b/SMAD3 reporter, GFP fluorescence, 18 h; TGF-beta stimulated, 500 pg/mL final; Potency, µM (highest dose often 46.1 µM), inactives show top-dose activity, negative = inhibition, actives largely listed as inhibitors; 410,000 compounds, 1.2% hits; AID 588855; also: potency is read from the fitted curve at half-maximal effect; % is scaled to controls: 0 for no effect and ±100 for the full control effect; nearly all actives have a fitted effect of over 65% in size
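Smad-responsive CAGA-GFP expression was quantified in HEPG2 cells exposed to compounds and 500 pg/mL final TGF-beta for 18 h at 37 degrees C; unstimulated wells defined full inhibition.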
TDP1 cell noCPT – qHTS for Inhibitors of human tyrosyl-DNA phosphodiesterase 1 (TDP1): qHTS in cells in absence of CPT. DT40 Tdp1-/- hTDP1 cells, no CPT, ATP luminescence, 48 h. 420,000 compounds, 15% hits. AID 686978, 2013. Potency, µM (highest dose often 46.2 µM), for the others: at the highest dose activity change, negative = growth inhibition, actives largely listed as inhibitors; also: potency is read from the fitted curve at half-maximal effect; % is scaled to controls: 0 for no effect and ±100 for the full control effect; nearly all actives have a fitted effect of over 55% in size
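Stably hTDP1-transfected Tdp1-null chicken DT40 cells were treated with library compounds minus camptothecin and grown for at least 48 hr at 37 °C, after which cellular ATP was quantified by luminescence.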
TDP1 block – TDP1 (human) enzyme inhibition; Q9NUW8; recombinant TDP1, AlphaScreen DNA substrate cleavage; Potency, µM (highest dose often 130 µM), for the others: at the top dose activity change, negative = inhibition, actives largely listed as inhibitors; 350,000 compounds, 0.28% hits; AID 485290; also: potency is read from the fitted curve at half-maximal effect; % is scaled to controls: 0 for no effect and ±100 for the full control effect; nearly all actives have a fitted effect of over 40% in size
Target sequence (Q9NUW8 whole entry, looked up): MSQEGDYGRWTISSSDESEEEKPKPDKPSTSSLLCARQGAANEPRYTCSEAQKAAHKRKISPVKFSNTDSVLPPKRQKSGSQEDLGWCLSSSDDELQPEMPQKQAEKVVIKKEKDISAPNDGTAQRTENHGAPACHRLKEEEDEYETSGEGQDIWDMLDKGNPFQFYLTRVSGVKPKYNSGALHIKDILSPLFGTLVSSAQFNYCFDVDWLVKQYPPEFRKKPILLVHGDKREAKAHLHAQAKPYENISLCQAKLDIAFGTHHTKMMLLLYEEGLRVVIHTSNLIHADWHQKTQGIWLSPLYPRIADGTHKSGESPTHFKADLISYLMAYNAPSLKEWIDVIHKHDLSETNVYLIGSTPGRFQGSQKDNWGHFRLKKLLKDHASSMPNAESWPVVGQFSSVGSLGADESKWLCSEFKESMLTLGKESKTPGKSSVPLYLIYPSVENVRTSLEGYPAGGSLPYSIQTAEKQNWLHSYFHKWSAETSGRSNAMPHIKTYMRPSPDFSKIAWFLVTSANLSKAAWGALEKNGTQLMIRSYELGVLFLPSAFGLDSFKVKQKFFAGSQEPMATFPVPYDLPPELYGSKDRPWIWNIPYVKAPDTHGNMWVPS
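AlphaScreen read-out: signal falls as enzyme removes the 3' tyrosine-FITC from a 5'-biotinylated DNA oligo (15 nM, 5 min, RT). Enzyme was E. coli-made recombinant Tdp1 at 1 nM, exposed to compound for 15 min beforehand; beads 10 ug/ml, 10 min.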
* marks the source's active call; other numbers are inactive results; i = inactive; ? = inconclusive; . = no result given; [ ] = remark or other dose. Unless noted, calls follow the shape of the dose curve; as a rule, active = well fitted curve in the direction sought with a large enough effect; inconclusive = small, poorly fitted or top-dose-only effect, or another doubt; inactive = no such curve, though single readings can be large; an effect the other way counts as inactive or inconclusive.

SMILES	DT40 TDP1 CPT	IL1B secr inh	HepG2 tox	TGFb SMAD3 inh	TDP1 cell noCPT	TDP1 block
C=CCSc1nc2sc3c(c2c(=O)n1CC)CCc1ccccc1-3	10µM*	-17	-4%	?	?	4%
O=C(C[C@H]1C(=O)N(Cc2cccnc2)C[C@@H]1Cc1ccccc1)Nc1ccc(Br)cc1	?	?	-41%	?	15µM*	.
CCOC(=O)[C@]12CCC=C1N(Cc1ccc(Cl)cc1Cl)C(=O)[C@H](CC(=O)N1CCCC1)C2	16µM*	-19	.	.	15µM*	.
CCOc1cc(N2CCOCC2)c(OCC)cc1NC(C)C(=O)N1CCN(CC)CC1 (stereo not drawn)	9%	64	2%	?	-16%	13µM*
Nc1nonc1-c1nc2ccccc2n1Cc1ccc(Cl)cc1	10%	6	-12%	-5%	-18%	2%
CCC(=O)Nc1cccc(-n2nnnc2SCC(=O)c2ccc(C)c(C)c2)c1	?	-92*	-24%	?	?	3%
Cc1ccc(S(=O)(=O)N2CCN(C(=O)[C@H](Cc3ccccc3)NC(=O)c3ccco3)CC2)cc1C	?	-6	1%	-8%	16µM*	1%
Cc1ccc(-c2nc(C)sc2CC(=O)Nc2cccc(C)c2C)cc1	?	0	9%	11%	?	5%
Cc1cc(Oc2ccc(-c3nnc(-c4ccccc4)o3)cc2[N+](=O)[O-])ccc1Cl	?	0	-1%	2%	?	4%
COc1ccc(S(=O)(=O)N2CCOCC2)cc1NC(=O)CN1CCC(Cc2ccccc2)CC1	16µM*	i	-55%	-18%	16µM*	7%
COC(=O)c1c(-c2ccc(Cl)cc2)noc1N1CCN(c2cc(C)ccc2C)CC1	15µM*	.	-31%	-9%	21µM*	8%
COc1ccc(/C=N/NC(=O)c2cccnc2)cc1CN1CCOCC1	11%	49	1%	21%	-3%	.
Cc1ccc(C(=O)N/C(=C\c2ccc(Cl)cc2)C(=O)NC2CCCCC2)cc1	?	.	2%	-12%	18µM*	-2%[12.3 µM]
Cc1ccccc1N1C(=O)C(Oc2ccc(Cl)cc2)C1CNC(C)(C)C (stereo not drawn)	?	-55*	-28%	-26%	?	3%
COc1ccc(C(=O)NCCS(=O)(=O)N(C)Cc2ccccc2)cc1	-26%	-6	-7%	6%	?	.
CNc1ncncc1-c1ccccc1OC	3%	.	.	.	-19%	28µM*
CC(c1ccccc1C(O)c1ccccc1)N(C)C (stereo not drawn)	-6%	-10	0%	5%	-1%	0%
CCn1c(=O)cc(OCC(=O)N(C)c2ccc(OC)cc2)c2ccccc21	?	.	-16%	-1%	?	3%
CCN(CC)c1ccc(/C=N/N=C(N)N)c(O)c1	0.65µM*	0	-22%	?	0.65µM*	7%
CN1CCN(c2ccccc2NC(=O)c2ccc(-c3ccccc3)cc2)CC1	?	-59*	-62%	?	16µM*	6%
Cc1cc(-c2cc(-c3ccc(Cl)cc3)nc(N)c2C#N)co1	8.2µM*	17	-36%	-15%	21µM*	-4%
Cc1ccc2nc(/N=C(\N)NC(=O)N3c4ccccc4Sc4ccccc43)nc(C)c2c1	?	5	-19%	0%	9.2µM*	1%
O=C(COC(=O)CNC(=O)c1ccc(Cl)cc1Cl)NC1CCCCCCC1	2%	8	-5%	1%	-3%	-4%[0.505 µM]
Cc1nnc(NC(=O)CSc2nc3c(c(=O)n(C)c(=O)n3C)n2C(C)C)s1	-1%	54	7%	1%	-20%	1%
O=c1[nH]c(=S)ccn1C1OC(CO)C(O)C1O (stereo not drawn)	?	4	2%	9%	?	.
SMILES	DT40 TDP1 CPT	IL1B secr inh	HepG2 tox	TGFb SMAD3 inh	TDP1 cell noCPT	TDP1 block
CN(C)c1ccc(C=c2c3ccccc3n3c2cc(-c2ccccc2)[n+]3C)cc1	0.58µM*	-102*	7.9µM*	?	0.37µM*	.
O=C(NC12CC3CC(CC(C3)C1)C2)c1ccc([N+](=O)[O-])o1	23µM*	-63*	-100%	?	23µM*	3%
COc1ccccc1CCNC(=O)C(=O)NCC(c1cccs1)S(=O)(=O)c1cccs1 (stereo not drawn)	?	.	-35%	-20%	?	5%
CC(=O)N=c1n(C)c2ccccc2n1CCOc1ccccc1	-6%	-22	7%	10%	12%	3%
O=C(Cn1nc(-c2ccccc2)c2ccccc2c1=O)Nc1ccc(F)cc1	-22%	-9	6%	7%	?	1%
CCN1CCN(S(=O)(=O)c2ccc(Cl)c(C(=O)Nc3ccc(OC(F)F)cc3)c2)CC1	?	-11	8.9µM*	-22%	?	2%
O=S(=O)(NCCN1CCOCC1)c1ccc2ccccc2c1	-22%	-17	-4%	-2%	?	0%
COc1cc2c(cc1OC)C(COc1ccc3c(C)cc(=O)oc3c1)N(C(=O)c1cccc(C)c1)CC2 (stereo not drawn)	?	.	-1%	-3%	6.5µM*	-3%
O=C(NC(c1ccc(F)cc1)c1ccc2ccccc2n1)C1CCN(Cc2cccc(C(F)(F)F)c2)CC1 (stereo not drawn)	2.9µM*	-89*	-54%	?	5.2µM*	.
N#Cc1nnn2c1nc(N)c1c(Cl)cccc12	-5%	18	1%	14%	13%	.
CC1CCCCC1NC(=O)COc1ncnc2sccc12 (stereo not drawn)	0%	24	-1%	10%	1%	0%
CCc1ccc(NC2CC(=O)N(CCc3ccc(OC)c(OC)c3)C2=O)cc1 (stereo not drawn)	?	2	5%	-22%	23µM*	3%
OCC1OC(/C=C\c2ccccc2)C=CC1Oc1ccc2c(c1)OCO2 (stereo not drawn)	.	.	.	.	.	11%[21 µM]
CC1CC(C)CN(C(=O)C2CCCN(c3ncnc4c3nc3n4CCCCC3)C2)C1 (stereo not drawn)	23µM*	-8	-17%	10%	15µM*	6%
